Where “and” joins values, the source holds several entries; their conditions need not be identical. Identical values can stand only once. This is part of a sample that, as a whole, favours compounds with a hit. Of some 83,000 tested, about 20% had one in any assay.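 Activity criterion: percent growth below 10, measured after cells in 96-well plates were exposed to a single compound concentration for 48 hours.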 Calls of active or inactive are those of the source.
Test system: SN12C renal
Test: NCI-60 one-dose screen, 48 h (100 = growth as untreated, 0 = no growth, -100 = all killed)
Settings: 10 µM unless noted

**Q.** Which growth does the source give for NCCc1ccc(OCc2ccccc2)c(OCc2ccccc2)c1 here?
**A.** The growth was 86.6% (inactive).

**Q.** Which growth does the source give for Oc1cccc2cccnc12 here?
**A.** Its growth is 89.6% (inactive) and 103% (inactive) and 99.6% (inactive).

**Q.** COc1ccccc1/C=C(/C)[N+](=O)[O-] was tested. Which growth did it give?
**A.** Its growth is 32.9% (inactive) and 99.3% (inactive).

**Q.** How did the growth turn out when CC1=C2C(=O)[C@H]3[C@@H](CC=C4C[C@@H](O)CC[C@@]43C)[C@@H]2CC[C@]12O[C@@H]1C[C@H](C)CN[C@H]1[C@H]2C was run?
**A.** Its growth is 102% (inactive).

**Q.** Which growth does the source give for Cc1cc(N=Nc2ccccc2C)ccc1N here?
**A.** The growth was 28.9% (inactive).

**Q.** COc1ccc(OC)c(/C=C/[N+](=O)[O-])c1 was tested. Which growth did it give?
**A.** Its growth is 15.9% (inactive).

**Q.** For CC[C@](O)(C(=O)O)c1cc2n(c(=O)c1CO)Cc1cc3ccccc3nc1-2, which growth is on record?
**A.** Its growth is 17% (inactive).

**Q.** Which growth does the source give for Cc1c(N)nc([C@H](CC(N)=O)NC[C@H](N)C(N)=O)nc1C(=O)N[C@H](C(=O)N[C@H](C)[C@@H](O)[C@H](C)C(=O)N[C@H](C(=O)NCCc1nc(-c2nc(C(=O)NCCC[S+](C)C)cs2)cs1)[C@@H](C)O)C(OC1OC(CO)C(O)C(O)C1OC1OC(CO)C(O)C(OC(N)=O)C1O)c1cnc[nH]1 (stereo partly drawn) here?
**A.** Its growth is 52.2% [2.5 µM] (inactive).

**Q.** With CC[C@@]1(O)C(=O)OCc2c1cc1n(c2=O)Cc2cc3ccccc3nc2-1 as the molecule, how does the growth read?
**A.** Its growth is 13.5% (inactive).

**Q.** Which growth does the source give for Oc1cc[c]([Hg][Cl])cc1 here?
**A.** The growth was 98.9% (inactive).

**Q.** With CCC1(O)CC(OC2CC(N(C)C)C(OC3CC4OC5CC(=O)C(C)OC5OC4C(C)O3)C(C)O2)c2c(cc3c(c2O)C(=O)c2c(O)ccc(O)c2C3=O)C1C(=O)OC (stereo not drawn) as the molecule, how does the growth read?
**A.** The growth was 13.4% (inactive).

**Q.** O=C1c2ccccc2C(=O)C(Cl)C1Cl (stereo not drawn) was tested. Which growth did it give?
**A.** The growth was 71.4% (inactive).

**Q.** With Cc1ccc(C(=O)OC(C(=O)O)C(OC(=O)c2ccc(C)cc2)C(=O)O)cc1 (stereo not drawn) (tested in a mixture with another compound) as the molecule, how does the growth read?
**A.** Its growth is 38.5% (inactive).

**Q.** Which growth does the source give for CCCCCCCCCCCC1CCCC(C)N1 (stereo not drawn) here?
**A.** The growth was 75.3% (inactive).

**Q.** CC(=O)O[C@H]1C[C@@H]2OC3C=C(C)CCC3(C)[C@@]1(C)[C@@]21CO1 (stereo partly drawn) was tested. Which growth did it give?
**A.** The growth was -9.69% (active) and 0.846% (active).

**Q.** CC[C@@]1(O)C[C@H](OC2CC(N(C)C)C(OC3CC(O)C(OC4CCC(=O)C(C)O4)C(C)O3)C(C)O2)c2c(cc3c(c2O)C(=O)c2c(O)ccc(O)c2C3=O)[C@H]1C(=O)OC (stereo partly drawn) was tested. Which growth did it give?
**A.** The growth was 24.3% (inactive).

**Q.** For C[C@H]1CCC/C=C/[C@@H]2C[C@H](O)C[C@H]2[C@H](O)/C=C/C(=O)O1, which growth is on record?
**A.** The growth was 19.8% (inactive).

Test system: UO-31 renal
Test: as above
Settings: 10 µM unless noted

**Q.** For CC[C@@]1(O)C[C@H](OC2CC(N(C)C)C(O)C(C)O2)c2c(O)c3c(c(O)c2[C@H]1OC1CC(N(C)C)C(O)C(C)O1)C(=O)c1cccc(O)c1C3=O (stereo partly drawn), which growth is on record?
**A.** Its growth is -33.9% (active).

**Q.** Which growth does the source give for COC1CC(CC2CCC(C)C(C(C)C(=O)O)O2)OC2(OC(C)(C3CCC(C)(C4OC(C5OC(O)(CO)C(C)CC5C)CC4C)O3)CC2C)C1C (stereo not drawn) here?
**A.** The growth was 13.3% (inactive).

**Q.** For CCC(=O)OC1CCn2c1nc1c2C(=O)C(C)=C(N2CC2)C1=O (stereo not drawn), which growth is on record?
**A.** Its growth is -9.18% (active).

**Q.** Which growth does the source give for CO[C@H](/C(C)=C/C=C/C(C)=C/c1coc(C)n1)[C@H](C)[C@H]1C[C@@H](O)[C@@]2(C)O[C@H]2/C=C/[C@@H](C)[C@@H]2C[C@@H](CC(=O)O2)C[C@H]2O[C@@H]2C(=O)O1 here?
**A.** The growth was 20.7% (inactive).

**Q.** CC1=C(CO)C2=C(C)C3(CC3)[C@@](C)(O)C(=O)C2=C1 was tested. Which growth did it give?
**A.** Its growth is -40.5% (active).

**Q.** With CC[n+]1c(-c2ccccc2)c2cc(N)ccc2c2ccc(N)cc21 as the molecule, how does the growth read?
**A.** Its growth is 63.5% (inactive).

**Q.** CN1CCN(c2ccc([N+](=O)[O-])c3no[n+]([O-])c23)CC1 was tested. Which growth did it give?
**A.** Its growth is -48.4% (active).

**Q.** COc1cccc2c1cc([N+](=O)[O-])c1c(C(=O)O)cc3c(c12)OCO3 was tested. Which growth did it give?
**A.** The growth was 76.5% (inactive) and 87.8% (inactive).

**Q.** How did the growth turn out when CCOC(=O)C(NC(=O)C(Cc1ccc(N(CCCl)CCCl)cc1)NC(C)=O)C(C)C (stereo not drawn) was run?
**A.** Its growth is 82.5% (inactive).

**Q.** How did the growth turn out when C[C@]12CC[C@H](O)CC1=CC[C@@H]1[C@@H]2CC[C@]2(C)C(=O)CC[C@@H]12 was run?
**A.** Its growth is 80.6% (inactive).

**Q.** Which growth does the source give for NCCc1ccc(OCc2ccccc2)c(OCc2ccccc2)c1 here?
**A.** Its growth is 51.2% (inactive).

**Q.** Which growth does the source give for Oc1cccc2cccnc12 here?
**A.** The growth was 74.2% (inactive) and 94.4% (inactive) and 80.2% (inactive).

**Q.** With COc1ccccc1/C=C(/C)[N+](=O)[O-] as the molecule, how does the growth read?
**A.** Its growth is 78.7% (inactive) and 83.1% (inactive).

**Q.** CC1=C2C(=O)[C@H]3[C@@H](CC=C4C[C@@H](O)CC[C@@]43C)[C@@H]2CC[C@]12O[C@@H]1C[C@H](C)CN[C@H]1[C@H]2C was tested. Which growth did it give?
**A.** The growth was 72.6% (inactive).

**Q.** Cc1cc(N=Nc2ccccc2C)ccc1N was tested. Which growth did it give?
**A.** Its growth is 19.3% (inactive).

**Q.** Which growth does the source give for COc1ccc(OC)c(/C=C/[N+](=O)[O-])c1 here?
**A.** The growth was -81.9% (active).

**Q.** How did the growth turn out when CC[C@](O)(C(=O)O)c1cc2n(c(=O)c1CO)Cc1cc3ccccc3nc1-2 was run?
**A.** Its growth is -61% (active).

**Q.** With Cc1c(N)nc([C@H](CC(N)=O)NC[C@H](N)C(N)=O)nc1C(=O)N[C@H](C(=O)N[C@H](C)[C@@H](O)[C@H](C)C(=O)N[C@H](C(=O)NCCc1nc(-c2nc(C(=O)NCCC[S+](C)C)cs2)cs1)[C@@H](C)O)C(OC1OC(CO)C(O)C(O)C1OC1OC(CO)C(O)C(OC(N)=O)C1O)c1cnc[nH]1 (stereo partly drawn) as the molecule, how does the growth read?
**A.** Its growth is 39.9% [2.5 µM] (inactive).

**Q.** For CC[C@@]1(O)C(=O)OCc2c1cc1n(c2=O)Cc2cc3ccccc3nc2-1, which growth is on record?
**A.** Its growth is -59.6% (active).

**Q.** Oc1cc[c]([Hg][Cl])cc1 was tested. Which growth did it give?
**A.** Its growth is 100% (inactive).

**Q.** With CCC1(O)CC(OC2CC(N(C)C)C(OC3CC4OC5CC(=O)C(C)OC5OC4C(C)O3)C(C)O2)c2c(cc3c(c2O)C(=O)c2c(O)ccc(O)c2C3=O)C1C(=O)OC (stereo not drawn) as the molecule, how does the growth read?
**A.** The growth was -39.6% (active).

**Q.** For O=C1c2ccccc2C(=O)C(Cl)C1Cl (stereo not drawn), which growth is on record?
**A.** Its growth is -98.5% (active).

**Q.** How did the growth turn out when CCCCCCCCCCCC1CCCC(C)N1 (stereo not drawn) was run?
**A.** The growth was 29% (inactive).

**Q.** For CC(=O)O[C@H]1C[C@@H]2OC3C=C(C)CCC3(C)[C@@]1(C)[C@@]21CO1 (stereo partly drawn), which growth is on record?
**A.** Its growth is -5.32% (active) and -11.9% (active).

**Q.** Which growth does the source give for CC[C@@]1(O)C[C@H](OC2CC(N(C)C)C(OC3CC(O)C(OC4CCC(=O)C(C)O4)C(C)O3)C(C)O2)c2c(cc3c(c2O)C(=O)c2c(O)ccc(O)c2C3=O)[C@H]1C(=O)OC (stereo partly drawn) here?
**A.** Its growth is -57.2% (active).

**Q.** How did the growth turn out when C[C@H]1CCC/C=C/[C@@H]2C[C@H](O)C[C@H]2[C@H](O)/C=C/C(=O)O1 was run?
**A.** Its growth is -22.9% (active).

— PubChem BioAssay (NCI)
